Drawing on PubChem BioAssay AID463173 (ICCB-Longwood Screening Facility, Harvard Medical School, 2010), this text covers survival for 95 compounds.

Each structure is given as a SMILES string. The whole screen tested about 52,000 compounds, of which about 1,700 (3.3%) were called active. For the sample, actives were picked, then their nearest neighbours and some compounds at random. Unmarked numbers belong to inactive results. Rule as the data show it: active = survival mostly below about 52% (no sharp cut-off); inactive = mostly above about 56%.

The assay has as its system Wild type. Put plainly: S. aureus survival, RN4220 and DeltatarO strains – OD600, teichoic acid synthesis inhibitors, primary screen (AID 463173). The settings on record: S. aureus RN4220 wild type/DeltatarO growth, OD600, 18 h, active compounds read low, screened at 18.75 µg/mL (by protocol).
For the compound `Cc1ccccc1CS(=O)(=O)Cc1ccc(C(=O)NCCc2ccc(Cl)cc2)o1`, the survival was 88%. Under `CCOCCc1nn2c(=O)cc(COC(=O)c3ccco3)nc2s1` stands 85%; under `CCC(C(=O)NCCc1ccc(Cl)cc1)n1ccc2cc(S(=O)(=O)N3CCCCC3)ccc21` (stereo not given), 101%. Under `Cc1ccccc1NC(=O)c1c(NC(=O)c2ccccc2)sc2c1CCC2` stands 137%; under `COc1cccc(CNC(=O)c2cc(-c3ccc(Cl)cc3)n[nH]2)c1`, 136%. For `O=C(Nc1ccc2c(c1)N(C1CCCC1)C(=O)c1ccccc1S2)c1ccccc1`, the survival was 75%. On to `CC(=O)Nc1ccccc1-c1nc2cc(C#N)c(C#N)cc2[nH]c1=O`, for which the survival is 108%.

Consider `Cc1ccc(C)c(N2CCN(C(=O)c3cn(CC(C)C)c(=O)c4c3c3ccccc3n4C)CC2)c1`, for which the survival is 17% (active).

With `COc1ccc(N2CCN(CC(O)COc3c(OC)cccc3OC)CC2)cc1` (stereo not given), the survival was 81%. Next, `O=C(NCc1ccc(F)cc1)c1ccc2c(Cl)c3c(nc2c1)CCCC3`: 62%; `O=C(COCc1cc(-c2cccs2)on1)Nc1ccc(OC(F)(F)F)cc1`: 124%; `COc1ccc(C(=O)Nc2ccccc2C(=O)OCc2cc(=O)n3nc(C4CC4)sc3n2)cc1`: 67%. Next, `Cc1ccccc1NC(=O)CSc1nc(-c2ccc(F)cc2)nc2c1Cc1ccccc1O2`: 77%; `Cc1ccccc1CCNC(=O)C1CCN(c2nc3ccccc3nc2C(F)(F)F)CC1`: 68%. For `COc1cc(Nc2nc3ccc(Cl)cc3nc2-n2nc(C)cc2C)cc(OC)c1`, the survival is 93%. Under `Clc1ccc(CCNC(c2ccc(Cl)cc2)c2nnc(-c3ccccc3)o2)cc1` (stereo not given) stands 86%; under `COc1ccccc1C(=O)Nc1c(C(=O)N2CCN(c3ccc(F)cc3)CC2)oc2ccccc12`, -2% (active). For `CCOC(=O)c1c(NC(=O)C2c3ccccc3Oc3ccccc32)sc2c1CCC(CC)C2` (stereo not given), the survival was 65%.

For the compound `COc1ccc(C(CNC(=O)c2ccc(C)cc2)N2CCOCC2)cc1` (stereo not given), the survival is 92%. Turning to `O=c1nc2sc3ccccc3n2c(=O)n1-c1ccc(Cl)c(Cl)c1`, the survival was 27%. As for `Cc1ccc(NC(=O)CN2C(=O)CSc3ccc(S(=O)(=O)N4CCCC4)cc32)c(C)c1`, the survival was 98%.

For the compound `CC1Cc2ccccc2N1S(=O)(=O)c1nnc(NC(=O)c2ccccc2)s1` (stereo not given), the survival was 18%. In the case of `COc1ccc(NC(=O)Cn2c(=O)oc3cc(S(=O)(=O)N4CCCC4)ccc32)cc1OC`, the survival is 79%. For the compound `CCCCCn1c(CNC(=O)c2ccccc2)nc2ccccc21`, the survival was 89%. For `Cc1ccc(NC(=O)CN2CCSc3ccc(S(=O)(=O)N4CCCC4)cc32)cc1`, the survival is 98%.

With `COc1cc(Cl)c(NC(=O)CN2C(=O)c3cccnc3Sc3ccccc32)c(OC)c1`, the survival was 72%. For the compound `COc1ccc2sc(N(Cc3cccnc3)C(=O)c3cccs3)nc2c1`, the survival is 64%.

On to `CCOC(=O)c1ccc(N2C(=O)c3n[nH]c(-c4ccco4)c3C2c2ccc(F)cc2)cc1` (stereo not given), for which the survival was 9% (active).

For `CCCOc1ccc(NC(=O)CC2C(=O)N(c3ccc(C)cc3)C(=O)N2C(C)C)cc1` (stereo not given), the survival was 133%. Under `Cc1cccc(-c2nc(CSCC(=O)NCCc3ccc(Cl)cc3)c(C)o2)c1` stands -3% (active); under `Cc1ccc(N(C)C(=O)C2CCN(S(=O)(=O)c3cn(C)cn3)CC2)cc1`, 10% (active). Next, `O=C(Cn1c(SCc2ccc(F)cc2)nc2cccnc21)Nc1ccccc1F`: 75%. Under `Cc1ccc2c(c1)-c1cc(C)nn1C(c1cc(Br)ccc1O)N2` (stereo not given) stands 131%; under `COc1ccc(C2=NS(=O)(=O)N(C)C(C(=O)NCc3ccccc3)=C2)cc1OC`, 102%; under `COc1ccc(/C=C/c2noc(-c3ccccc3O)n2)cc1OC`, 136%.

Turning to `COC(=O)c1cc2oc(C)cc2n1Cc1ccc(C)cc1`, the survival was 68%. Regarding `COc1ccccc1C(=O)Nc1cc(-c2ccc(C)cc2)no1`, the survival is 73%. As to `Cn1ccc2cc(S(=O)(=O)N3CCN(C(=O)Nc4cccc(F)c4)CC3)ccc21`, the survival is 74%.

Turning to `COCCCNC(=O)c1ccc(Cn2c(=O)c3ccccc3n(CC(=O)Nc3ccc(C)cc3C)c2=O)cc1`, the survival was 100%. Under `CCCC(=O)N1CCN(c2nc3c(OC)ccc(C)c3s2)CC1` stands 14% (active).

Take `O=C(CSc1nc2ccsc2c(=O)n1-c1ccc(Br)cc1)NCc1ccccc1`: the survival is 80%. Under `COc1ccc(NC(c2ccc(F)cc2)c2nnc(-c3ccccc3Cl)o2)cc1Cl` (stereo not given) stands 88%; under `Cc1ccc(C)c(NC(=O)Cn2ncc3c([nH]c4ccccc43)c2=O)c1`, 45%. Regarding `Cc1scc(-c2ccccc2)[n+]1CCO`, the survival was 109%. Under `CN(C)c1ccc(CNC(=O)C2COc3ccccc3C2)cc1` (stereo not given) stands 0% (active).

In the case of `Cc1ccc(-c2onc(C)c2C)cc1S(=O)(=O)NCc1ccc(N(C)C)cc1`, the survival is -4% (active). `O=C(COCc1cc(-c2cccs2)on1)Nc1cccc(O)c1`: the survival is -3% (active). As to `O=C(O)CCC(=O)NC(c1ccccc1)c1ccccc1`, the survival was 108%. For `CCOC(=O)CNC(=O)CSc1cn(CC(=O)N2CCCCCC2)c2ccccc12`, the survival was 99%. As to `CCC1CCCCN1C(=O)CSc1nc(-c2ccc(OC)c(OC)c2)cc(C(F)(F)F)n1` (stereo not given), the survival was -15% (active). In the case of `O=S(=O)(NCCc1csc2nc(-c3ccccc3)nn12)c1cccs1`, the survival is 81%. For `CC(=O)Nc1ccc(NC(=O)CCNS(=O)(=O)c2cccc3nsnc23)cc1`, the survival was 89%. In the case of `COc1ccc(-c2nc3ccccc3o2)cc1NC(=O)Cc1ccc(Cl)cc1`, the survival was 68%. On to `O=C(CSc1ncc2c(n1)-c1ccccc1N(Cc1ccc(F)cc1)S2(=O)=O)NCCc1ccccc1`, for which the survival was 73%. On to `Cn1c(=O)c2c(nc3n(-c4ccc(O)cc4)c(-c4ccc(Br)cc4)cn23)n(C)c1=O`, for which the survival was 142%. In the case of `O=C(NCCCN1CCN(c2ccc(F)cc2)CC1)c1cnn(-c2ccc(F)cc2)c1-n1cccc1`, the survival is 82%. Under `CC(=O)Nc1cccc(NC(=O)CSc2ccc(-c3sc(-c4ccccc4)nc3C)nn2)c1` stands 17% (active); under `CCOC(=O)c1cnc2c(ccc3ccccc32)c1Nc1ccc(Cl)cc1`, 30%; under `Cc1cccc(CNC(=O)C2CCN(c3nc4ccc(Cl)cc4[nH]3)CC2)c1`, 79%. Consider `Cc1cc(C)cc(OCCn2c(CCNC(=O)C3CCCCC3)nc3ccccc32)c1`, for which the survival is 105%. Consider `COC(=O)c1ccc(NC(=O)CN2C(=O)c3cccc4cccc2c34)cc1`, for which the survival was 85%.

`COC(=O)c1cc(-c2ccccc2)sc1N`: the survival is 116%. Under `COC(=O)c1ccc(NS(=O)(=O)c2c(C)nc3sccn3c2=O)cc1` stands 85%. Under `COc1ccc(CNC(=O)c2cc3c(=O)n(Cc4ccco4)ccc3nc2C)cc1` stands 74%. Next, `Cc1ccc(-n2nnc(-c3nsc(NC(=O)c4ccccc4C)n3)c2C)cc1Cl`: 159%; `Cc1cc[n+](CC(=O)N2CCCCC2)cc1`: 116%. As to `COc1cccc(-c2nc3c(c(SCc4ccccc4)n2)Cc2c(CO)cnc(C)c2O3)c1`, the survival is 101%. Next, `COc1ccccc1-c1nc(SCC(=O)c2ccc(Cl)cc2)n[nH]1`: 131%. As for `CC(=O)N1CCc2cc(S(=O)(=O)NC(Cc3ccccc3)C(=O)Nc3ccc(Cl)cc3)ccc21` (stereo not given), the survival was 89%. Next, `O=C(Nc1nc2c(s1)CCCCCC2)Nc1ccc(F)cc1F`: -2% (active); `Cc1cc(C)c(NC(=O)CSc2nc3ccccc3nc2N2CCCCC2)c(C)c1`: 38%. In the case of `Cc1cc(C(=O)N2CCN(c3ccccc3)CC2)c2c(C)nn(-c3cccc(F)c3)c2n1`, the survival is 63%. Under `CCOC(=O)C1CCCN(c2c(C(=O)c3ccc(C)cc3)cnc3ccc(OCC)cc23)C1` (stereo not given) stands 2% (active); under `CC1CCN(c2nc(-c3ccc(C(C)(C)C)cc3)nc3ccccc23)CC1`, 3% (active). Regarding `COc1ccc(-c2csc3ncnc(Nc4cccc(F)c4)c23)cc1`, the survival was -3% (active).

`CC1=C(C(=O)Nc2ccccc2)C(c2ccc(Br)cc2)n2nc(CCCO)nc2N1` (stereo not given): the survival is 79%. Next, `Cc1ccc(C(C)C)c(OCCCn2c(=O)oc3ccc(C)cc32)c1`: -10% (active); `O=C(COc1ccc(Cl)cc1)NCC(c1ccco1)S(=O)(=O)c1ccc(Cl)cc1` (stereo not given): 78%. `Cc1cc2ncn(CCC(=O)Nc3ccccc3F)c2cc1C`: the survival is 105%. `Cc1cc(C(F)(F)F)nn1-c1nc(-c2ccccc2)cc(C(F)(F)F)n1`: the survival is 13% (active). Next, `COc1ccc(-c2nc(CS(=O)CC(=O)NCc3ccccc3OC)c(C)o2)cc1` (stereo not given): 123%; `CCOc1ccc(-c2nc(SCC(=O)Nc3ccc4c(c3)OCO4)c(-c3ccc(F)cc3)[nH]2)cc1`: 98%.

`CCCN(Cc1cccs1)C(=O)Nc1ccc(Br)cc1F`: the survival is 76%. On to `Cc1cc(=O)[nH]c2nnc(SCc3c(F)cccc3Cl)n12`, for which the survival was 140%. Regarding `CC(=O)C1=C(c2ccc(Cl)c(Cl)c2)N(C(C)=O)n2c(nnc2-c2ccccc2)S1`, the survival is 83%.

In the case of `CCN(C(=O)c1cc2c(s1)-c1ccccc1OC2)c1cc(Cl)ccc1OC`, the survival is 8% (active). Consider `Oc1c(C(c2ccccc2)N2CCN(Cc3ccccc3)CC2)sc2nc(-c3ccco3)nn12` (stereo not given), for which the survival is 10% (active). Under `Cc1cc(C)cc(OC(=O)c2cc(-c3ccc4c(c3)OCCO4)on2)c1` stands -7% (active); under `COc1cn(CC(=O)Nc2ccc(F)cc2)c(CN2CCCCC2)cc1=O`, 72%; under `Cc1ccc(-c2nnc(SCC(=O)N3CCCc4ccccc43)o2)cc1`, 65%. With `Cc1cn2c(=O)cc(COc3cccc(NC(=O)c4ccccc4Cl)c3)nc2s1`, the survival is 88%. Under `O=C(O)CCSc1nnnn1-c1ccccc1` stands 114%. Take `CCOc1ccc(CNC(=O)CCn2c(=O)c3cccn3c3cccnc32)cc1`: the survival was 93%. Under `CCOc1ccc(CNS(=O)(=O)c2ccc3[nH]c(=O)ccc3c2)cc1` stands 80%.

For the compound `Cc1cccc(-n2nc(C)c(C(=O)N3CCN(c4ccccc4)CC3)c2-n2cccc2)c1`, the survival is 53%.
